Screening results deposited in PubChem BioAssay by National Center for Advancing Translational Sciences (NCATS).
A selection: hits, their analogues and other compounds. The true share with any hit is near 2.4%.
Cruzain inh noDet: qHTS Assay for Promiscuous and Specific Inhibitors of Cruzain (without detergent); Cruzipain (Trypanosoma cruzi), P25779; purified cruzain, Z-FR-AMC fluorescence, no detergent; Potency, µM, for inactives: max response, negative = inhibition, hits mostly inhibitors; actives 2.3% (n = 200,000); AID 1476, 2009;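 also: plate controls were enzyme without inhibitor for no effect and buffer without enzyme for full effect; nearly all actives have a fitted effect of over 40% in size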
Target sequence (P25779 123-467 limits assumed): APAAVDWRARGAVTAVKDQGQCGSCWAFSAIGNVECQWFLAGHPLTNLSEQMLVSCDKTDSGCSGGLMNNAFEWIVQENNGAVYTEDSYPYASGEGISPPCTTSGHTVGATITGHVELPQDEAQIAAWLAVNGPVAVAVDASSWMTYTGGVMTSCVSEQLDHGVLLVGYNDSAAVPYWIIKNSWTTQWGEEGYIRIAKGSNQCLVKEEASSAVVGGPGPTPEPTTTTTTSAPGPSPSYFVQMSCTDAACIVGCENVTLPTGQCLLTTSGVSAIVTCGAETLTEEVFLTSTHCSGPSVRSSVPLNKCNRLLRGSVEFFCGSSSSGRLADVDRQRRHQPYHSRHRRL
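Detergent-free condition (0.00005% Triton X-100) in acetate buffer pH 5.5 with DTT. 1.5 nM enzyme and compound were pre-mixed 15 min, then 2 uM Z-FR-AMC substrate added; reaction progress from fluorescence change between first and third reads (60 s).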
Cruzain inh Det: qHTS Assay for Promiscuous and Specific Inhibitors of Cruzain (with detergent). purified cruzain, Z-FR-AMC fluorescence, 0.01% Triton. Potency, µM, for the others: max response, negative = inhibition, actives largely listed as inhibitors. actives 0.43% (n = 200,000);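 also: plate controls were neutral wells for no effect and buffer without enzyme for full effect; nearly all actives have a fitted effect of over 40% in size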
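Detergent-containing run (0.01% Triton X-100) in acetate buffer pH 5.5 with 5 mM DTT: enzyme at 1.5 nM final, 15 min compound preincubation at room temperature, then 2 uM Z-FR-AMC substrate. Activity taken as 60 s fluorescence increase at 360/450 nm.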
Starred values were filed as active, the others as inactive; ? = inconclusive. Calls follow the shape of the dose curve; as a rule, active = well fitted curve in the direction sought with a large enough effect; inconclusive = small, poorly fitted or top-dose-only effect, or another doubt; inactive = no such curve, though single readings can be large; an effect the other way counts as inactive or inconclusive. Potency is read from the fitted curve at half-maximal effect.

SMILES	Cruzain inh noDet	Cruzain inh Det
CCOc1ccc(CCNC(=O)Cn2ccc3cc(S(=O)(=O)N4CCCCCC4)ccc32)cc1	12%	-8%
C#CCOCCOCCOCCNc1nc(N2CCN(C(=O)[C@H]([C@@H](C)CC)n3cc(CCCN=C(N)N)nn3)CC2)nc(N2CCN(C(=O)[C@H](CCCCN)n3cc(CCCC)nn3)CC2)n1	?	25µM*
N#C/C(=C\Nc1ccccc1SC(F)(F)F)c1nc(-c2ccc(F)cc2)cs1	-3%	5%
CCc1ccc(NC(=O)c2cc3c(=O)n(Cc4cccs4)ccc3nc2C)cc1	?	1%
COc1ccccc1C(=O)Nc1cc(-c2ccc(C)cc2)no1	4%	-11%
COc1ccc(NC(=O)c2cc3c(=O)n(Cc4ccco4)ccc3nc2C)c(OC)c1	-8%	0%
O=C1C2CCCN2c2ccc(S(=O)(=O)N3CCOCC3)cc2N1Cc1cccc(C(F)(F)F)c1 (stereo not drawn)	8%	-4%
COc1ccc(-n2c(=S)[nH]c3cc(C(=O)Nc4cccc(C)c4)ccc3c2=O)cc1	13µM*	1%
Cc1nc(S/C(=C/c2ccc(-c3cccc(Cl)c3)o2)C(=O)O)n[nH]1	25µM*	3%
COC(=O)c1ccccc1NC(=S)N(Cc1ccc2c(c1)OCO2)Cc1cc2cc(OC)ccc2[nH]c1=O	10µM*	-10%
Cc1ccc(C2=N/C(=C/c3cccs3)C(=O)N2Nc2ccccc2)cc1	25µM*	1%
CS(=O)(=O)c1ccc(/C=N\NC(N)=S)cc1	-13%	-8%
CCOC(=O)c1cccc(NC(=O)C2Cc3ccccc3N2C(=O)c2ccccc2)c1 (stereo not drawn)	-14%	-1%
O=C(CSc1nnc2scc(-c3ccc(Cl)cc3)n12)Nc1ccc(F)cc1	-5%	-3%
CN1CCN(C(CNC(=O)c2cccc(F)c2)c2ccc3c(c2)OCO3)CC1 (stereo not drawn)	-2%	-1%
O=S(=O)(c1ccccc1)c1nc(-c2cccc(Cl)c2)oc1NCc1ccccc1	9%	0%
Cc1cccc(C(=O)Nc2nnc(SCC(=O)Nc3ccc4c(c3)oc3ccccc34)s2)c1	20µM*	-3%
COc1ccccc1[C@@H]1C(c2cccc(Cl)c2)=NN(c2ccc(Br)cc2)[C@H]1C(=O)N1CCOC1=O	8.9µM*	0%
Cc1c(Cl)cc(C(C)(C)C)c(O)c1Cc1c(C)c(Cl)cc(C(C)(C)C)c1O	-6%	3%
COc1ccc(-c2cc(C3CC3)nc3sc(C#N)c(N)c23)cc1	-4%	-10%
CCOC(=O)c1oc2ccccc2c1NC(=O)C1CCCCC1	-24%	7%
O=C(O)c1ccc(C2Nc3ccccc3-c3nnc(SCc4ccc(Cl)cc4)nc3O2)cc1 (stereo not drawn)	-15%	-15%
COC(=O)NNC(=O)CCCOc1ccc(Cl)cc1Cl	4%	1%
C[C@@H](C(=O)Nc1ccc2ccccc2c1)[C@@H]1C[C@@]1(C)[C@@H](NS(=O)(=O)c1ccc2ccccc2c1)c1ccccc1	7.9µM*	4%
O=C(NCCc1cccc(Cl)c1)c1ccc(Cl)c([N+](=O)[O-])c1	-18%	-6%
SMILES	Cruzain inh noDet	Cruzain inh Det
COc1ccc(-c2nn(-c3ccccc3)cc2C(=O)Nc2ccccc2OC)cc1	-3%	-3%
O=C(Cn1ccn(-c2ccc(F)cc2)c(=O)c1=O)Nc1ccccc1C(F)(F)F	14%	-1%
O=C(Nc1nc2ccc(Oc3ccccc3)cc2s1)c1cc([N+](=O)[O-])ccc1N1CCOCC1	16µM*	-18%
N#Cc1cccc(NC(=O)c2nc(-c3ccccc3)n(-c3ccccc3)n2)c1	-9%	1%
CCCOc1ccc(C2=NC(c3ccc(F)cc3)=Nc3ccc(OC)cc3N2)cc1	10µM*	-4%
O=C(CCCCCn1c(=O)c2sccc2n(CC(=O)Nc2cc(C(F)(F)F)ccc2Cl)c1=O)NCc1ccccc1Cl	16µM*	-7%
COc1ccc(/C=C/C(=O)NCc2cn(C)nc2C)cc1COc1ccc(Cl)cc1Br	-3%	14µM*
COc1ccc(/C=C(\C#N)C(=O)Nc2cc(S(=O)(=O)N3CCCCC3)ccc2N2CCCCC2)cc1	4µM*	-2%
CN(C)c1ccc(N=Cc2nc(-c3ccccc3)oc2OC(=O)c2ccccc2)cc1	?	-14%
CCc1ccc(-n2nc(C)c3c(C)cc(=O)n(CC(=O)N4CCCc5ccccc54)c32)cc1	5%	-1%
CCOC(=O)c1cnc2cc(-c3ccc(Cl)cc3)nn2c1N	10µM*	9%
COCCc1ccc(OC[C@H](O)CNC(C)C)cc1	-9%	-3%
COc1ccccc1NS(=O)(=O)c1cc([N+](=O)[O-])ccc1N/N=C/c1c(C)[nH]c2ccccc12	7.9µM*	0%
O=C(Nc1nnc(-c2ccc3c(c2)OCCO3)o1)c1ccc(Cc2ccccc2)cc1	13µM*	0%
Fc1ccc(CNc2nc3c(-c4ccc(F)cc4)nnn3c3ccccc23)cc1	4%	1%
Cc1ccc(-c2nc(S(=O)(=O)c3ccc(C)cc3)c(SCC(=O)c3ccccc3)o2)cc1	16µM*	-5%
COc1cc(NC(=O)c2nn(C)c3c2COc2ccccc2-3)cc(OC)c1OC	2%	-2%
CC(=O)c1cccc(NC(=O)CCCSc2nc(-c3ccco3)cc(C(F)(F)F)n2)c1	19%	-12%
N#C[C@H]1[C@H](c2ccccc2)[C@](C#N)(C(=O)c2ccccc2)[C@@H]2C=Cc3ccccc3N21	25µM*	-4%
COc1ccc(C(C)=O)cc1CSc1nc2ccccc2c(=O)n1-c1ccccc1C	?	-10%
COc1ccc(-n2c(C)cc(C(=O)COC(=O)Cc3n[nH]c(=O)c4ccccc34)c2C)cc1	?	-6%
Cc1cccc(-c2nnc(NC(=O)c3cccs3)s2)c1	16µM*	0%
O=C(Nc1ccc(F)c(F)c1)c1cc(S(=O)(=O)N2CCN(c3ccccn3)CC2)ccc1F	3%	-4%
COc1cc(/C=C/c2nc(C#N)c(N3CCCCC3)o2)cc(OC)c1OC	22%	-9%
COC(=O)c1sc(-c2ccccc2)cc1NC(=O)c1ccc(OC)cc1	?	-8%
SMILES	Cruzain inh noDet	Cruzain inh Det
CCOC(=O)c1ccc(NC(=O)CC2S/C(=N/N=C/c3c[nH]c4ccccc34)NC2=O)cc1 (stereo not drawn)	?	-2%
Cc1cccc2c1-c1sc(C(=O)NCCc3ccc(Cl)cc3)cc1CO2	25µM*	-5%
COC(=O)C1=C(C)NC(=O)C1(NC(=O)c1cc(OC)c(OC)c(OC)c1)C(F)(F)F (stereo not drawn)	6%	-1%
O=C(NC(Cc1ccccc1)c1nc2ccccc2[nH]1)c1ccc(Cl)c([N+](=O)[O-])c1 (stereo not drawn)	-2%	-17%
CCOC(=O)CSc1nc(N(C)C)nc(N(C)C#N)n1	20µM*	16µM*
CC1Cc2ccccc2N1c1ncnc2c1nnn2Cc1ccccc1 (stereo not drawn)	?	-24%
CCOC(=O)CSc1nc2cc(C(=O)NCc3ccco3)ccc2c(=O)n1C1CCCCC1	?	0%
CCc1ccc2oc(C(=O)Nc3nc(-c4ccc(F)cc4)ns3)c(C)c2c1	-8%	2%
CCCC(=O)OCCNc1cc(SCc2ccco2)c2nonc2c1[N+](=O)[O-]	-30%	25µM*
Cc1ccc(C(=O)NCC(=O)OCC(=O)c2cc(C)n(Cc3ccco3)c2C)cc1	-1%	-30%
CCc1ccc(NC(=O)CSc2nccn2-c2ccc(F)cc2)cc1	5%	-7%
Cc1c(C(=O)NC(Cc2ccccc2)c2nc3ccccc3[nH]2)cccc1[N+](=O)[O-] (stereo not drawn)	-25%	?
